# According to PubChem BioAssay (NCATS):
# A number with no mark means an inactive call. Inconclusive results are not listed. A call without a number means that no potency is given here. Activity calls are given as the source filed them. Calls follow the shape of the dose curve; as a rule, active = well fitted curve in the direction sought with a large enough effect; inconclusive = small, poorly fitted or top-dose-only effect, or another doubt; inactive = no such curve, though single readings can be large; an effect the other way counts as inactive or inconclusive.
# Key:
# [1] = Primary qHTS for inhibitors of La Crosse Virus (LACV) - induced cell death in SH-SY5Y cells (AID 1508616); also: potency is read from the fitted curve at half-maximal effect
# Method in brief: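 Screening measures cell viability in LACV-infected SH-SY5Y cultures. Compound was added before virus (0.01 MOI), and ATP was detected by luminescence 6 days later.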
# [2] = Validation qHTS assay for inhibitors of Activation Induced Cytidine Deaminase (AID): UDG Counterscreen signal (AID 1347427)
# Method in brief: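 Fluorescence at 560 nm excitation, 665 nm emission reports UDG signal after 250 mM NaOH (2x) addition and 30 min. Enzymes (AID 1 uM, UDG 2 U/mL, at 4/3x) preincubated 10 min with compound, then 4 h with 4x 250 nM DJC20/DJC23 substrate at room temperature.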
# [3] = biological target: Single-stranded DNA cytosine deaminase (Homo sapiens) (UniProt Q9GZX7); assay: Validation qHTS assay for inhibitors of Activation Induced Cytidine Deaminase (AID): AID signal (AID 1347429)
# Method in brief: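 Compounds (up to 114 uM final) are tested against AID plus UDG using DJC20/DJC23 FRET substrate. Reactions incubate 4 hr at room temperature, receive NaOH for 30 min, and are read at Ex 540/Em 590 nm.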
# [4] = biological target: Calcium and integrin-binding protein 1 (Homo sapiens) (UniProt Q99828); assay: Validation qHTS for Identification of Calcium Integrin Binding protein 1 (CIB1) Competitor (AID 1508618)
# Method in brief: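 CIB1-GST (1 uM final) incubated 15 min at room temperature with compounds (up to 114 uM), then FITC-labelled alphaIIb peptide (100 nM) added. FP read (Ex 480/Em 540) after 15 min, pH 7.4 buffer containing 5 mM CaCl2.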
# [5] = Primary qHTS for small molecule stabilizers of the endoplasmic reticulum resident proteome: Secreted ER Calcium Modulated Protein (SERCaMP) assay (AID 1508630)
# Method in brief: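 The SH-SY5Y reporter protocol was run at 3 concentrations up to 38.3 uM (primary) or 11 concentrations (follow-up): 16 h compound, 100 nM thapsigargin for 4 h, then extracellular luciferase luminescence.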
# [6] = biological target: Calcium and integrin-binding protein 1 (Homo sapiens) (UniProt Q99828); assay: Primary qHTS for Identification of Calcium Integrin Binding Protein 1 (CIB1) Competitor (AID 1508620);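 also: GST tagged CIB1 binding a fluorescein labelled alphaIIb integrin peptide tracer; top concentration of the series differs between compounds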
# Method in brief: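 Fluorescence polarization competition: GST-tagged CIB1 (1 uM final) preincubated with compound 15 min at room temperature, then FITC-labelled alphaIIb peptide (100 nM final) added. After 15 min at room temperature, polarization read at Ex 480/Em 540.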
# Sequence of Calcium and integrin-binding protein 1 (Homo sapiens) (Q99828 whole entry, looked up): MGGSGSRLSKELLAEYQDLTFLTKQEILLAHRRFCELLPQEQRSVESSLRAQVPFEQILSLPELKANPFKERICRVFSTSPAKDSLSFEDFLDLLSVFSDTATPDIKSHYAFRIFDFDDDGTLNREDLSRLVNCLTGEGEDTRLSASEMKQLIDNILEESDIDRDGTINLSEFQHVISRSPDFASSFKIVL
# Sequence of Single-stranded DNA cytosine deaminase (Homo sapiens) (Q9GZX7 whole entry, looked up): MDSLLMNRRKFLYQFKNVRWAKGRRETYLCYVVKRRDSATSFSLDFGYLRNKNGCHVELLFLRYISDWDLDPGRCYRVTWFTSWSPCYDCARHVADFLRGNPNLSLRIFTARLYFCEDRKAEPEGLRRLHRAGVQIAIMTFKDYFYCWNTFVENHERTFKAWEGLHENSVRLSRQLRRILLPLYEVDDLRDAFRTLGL
compound,measurement,setting,value
O=c1ccc2ccccc2o1,Potency,[1],inactive
O=C(O)c1cc2cc(Cc3cccnc3)ccc2o1,outcome,[2],inactive
same,Potency,[3],inactive
same,Potency,[1],inactive
same,outcome,[4],inactive
same,Potency,[5],inactive
Cc1ccc(O)c2ncccc12,Potency,[1],inactive
CCN(CC)C(=O)/C(C#N)=C/c1cc(O)c(O)c([N+](=O)[O-])c1,Potency,[1],inactive
COc1cc2c(cc1O)CC[C@@H]1[C@@H]2CC[C@]2(C)[C@@H](O)CC[C@@H]12,outcome,[2],inactive
same,Potency,[3],inactive
same,Potency,[1],0.631 µM (active)
same,outcome,[4],inactive
same,Potency,[5],inactive
CN1CCC(=C2c3ccccc3Sc3ccccc32)CC1,Potency,[1],inactive
same,Potency,[6],inactive
O=C1OC(c2ccc(O)cc2)(c2ccc(O)cc2)c2ccccc21,Potency,[1],inactive
same,Potency,[6],inactive
Cc1cccn2c(=O)c(-c3nnn[nH]3)cnc12,Potency,[1],inactive
same,Potency,[6],inactive
O=C1[C@H]2CCCC[C@H]2C(=O)N1CCCCN1CCN(c2nsc3ccccc23)CC1,Potency,[1],inactive
same,Potency,[6],inactive
CCCC(=O)Nc1ccc(OCC(O)CNC(C)C)c(C(C)=O)c1 (stereo not given),Potency,[1],inactive
same,Potency,[6],inactive
NC(CO)(CO)CO,Potency,[1],inactive
same,Potency,[6],inactive
COc1ccc(OC)c(C(O)CNC(=O)CN)c1 (stereo not given),Potency,[1],inactive
same,Potency,[6],inactive
O=C1OCCN1/N=C/c1ccc([N+](=O)[O-])o1,Potency,[1],inactive
same,Potency,[6],inactive
COc1cc(/C=C/C(=O)O[C@H]2CC[C@]34C[C@]35CC[C@]3(C)[C@@H]([C@H](C)CCC=C(C)C)CC[C@@]3(C)[C@@H]5CC[C@H]4C2(C)C)ccc1O,Potency,[1],inactive
same,Potency,[6],inactive
CNC(=O)CN(CCN(CCN(CC(=O)[O-])CC(=O)NC)CC(=O)[O-])CC(=O)[O-].O.[Gd+3],Potency,[1],inactive
same,Potency,[6],inactive
COc1ccc(CN2CCN(C(c3ccc(F)cc3)c3ccc(F)cc3)CC2)c(OC)c1OC,Potency,[1],inactive
same,Potency,[6],inactive
CN(C)CC/C=C1/c2ccccc2COc2ccc(CC(=O)O)cc21,Potency,[1],inactive
same,Potency,[6],inactive
CNCC[C@@H](Oc1ccccc1C)c1ccccc1,Potency,[1],inactive
same,Potency,[6],inactive
OC[C@H]1O[C@H](O[C@]2(CCl)O[C@H](CCl)[C@@H](O)[C@@H]2O)[C@H](O)[C@@H](O)[C@H]1Cl,Potency,[1],inactive
same,Potency,[6],inactive
OCc1ccccc1O,Potency,[1],inactive
same,Potency,[6],inactive
NCCCC[C@H](N[C@@H](CCc1ccccc1)C(=O)O)C(=O)N1CCC[C@H]1C(=O)O,Potency,[1],inactive
same,Potency,[6],inactive
CCCCOc1cc(C(=O)NCCN(CC)CC)c2ccccc2n1,Potency,[1],inactive
same,Potency,[6],inactive
OC(CCN1CCCCC1)(c1ccccc1)c1ccccc1,Potency,[1],inactive
same,Potency,[6],inactive
CCCCCCc1ccc(O)cc1O,Potency,[1],inactive
same,Potency,[6],inactive
COc1cc2c(cc1OC)C(C(C(=O)N(CCc1ccc(OC)c(OC)c1OC)CCc1ccc(OC)c(OC)c1OC)c1ccccc1)=NCC2 (stereo not given),Potency,[1],inactive
same,Potency,[6],inactive
C[C@]12CCC(=O)C=C1[C@@H]1C[C@@H]1[C@H]1[C@@H]3[C@@H]4C[C@@H]4[C@@]4(CCC(=O)O4)[C@@]3(C)CC[C@@H]12,Potency,[1],inactive
same,Potency,[6],inactive
